# According to paper PMC5700166:
# What was measured:
# Experiment in all cases: protein-binding microarray (PBM); PBM: ~300 nM protein, 6 mM HEPES pH 7.8, 80 mM KCl, 0.5 mM EDTA, 0.5 mM EGTA, 6% glycerol, 35 ng/ul poly-dIdC, 1% milk, 1 h, room temperature; Ap Aiptasia and Nv Nematostella (sea anemones) / Co Capsaspora / Aq Amphimedon (sponge) / Dm Drosophila / Hu human; RHD is the Rel homology domain; high values mean tight binding
# Details in all cases: dsDNA, one strand shown
# [1] = molecular target: T1, GST-Ap-NF-kB RHD (Exaiptasia pallida (Aiptasia), UniProt A0A913YAJ5 2-422)
# T1 sequence: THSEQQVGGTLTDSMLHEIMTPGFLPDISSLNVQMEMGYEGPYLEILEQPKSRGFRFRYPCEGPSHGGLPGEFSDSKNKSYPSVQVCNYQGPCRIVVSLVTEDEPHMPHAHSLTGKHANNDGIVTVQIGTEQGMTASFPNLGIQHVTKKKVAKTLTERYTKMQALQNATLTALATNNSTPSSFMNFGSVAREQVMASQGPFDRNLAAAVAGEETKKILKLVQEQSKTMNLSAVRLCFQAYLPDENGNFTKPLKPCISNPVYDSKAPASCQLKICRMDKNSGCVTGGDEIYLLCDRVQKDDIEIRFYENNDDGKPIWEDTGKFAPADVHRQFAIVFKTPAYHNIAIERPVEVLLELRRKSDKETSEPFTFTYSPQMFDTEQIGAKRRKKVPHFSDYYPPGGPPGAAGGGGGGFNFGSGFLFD
# [2] = molecular target: T2, GST-Nv-NF-kB (Cys allele) (Nematostella vectensis, UniProt E5G601 2-411)
# T2 sequence: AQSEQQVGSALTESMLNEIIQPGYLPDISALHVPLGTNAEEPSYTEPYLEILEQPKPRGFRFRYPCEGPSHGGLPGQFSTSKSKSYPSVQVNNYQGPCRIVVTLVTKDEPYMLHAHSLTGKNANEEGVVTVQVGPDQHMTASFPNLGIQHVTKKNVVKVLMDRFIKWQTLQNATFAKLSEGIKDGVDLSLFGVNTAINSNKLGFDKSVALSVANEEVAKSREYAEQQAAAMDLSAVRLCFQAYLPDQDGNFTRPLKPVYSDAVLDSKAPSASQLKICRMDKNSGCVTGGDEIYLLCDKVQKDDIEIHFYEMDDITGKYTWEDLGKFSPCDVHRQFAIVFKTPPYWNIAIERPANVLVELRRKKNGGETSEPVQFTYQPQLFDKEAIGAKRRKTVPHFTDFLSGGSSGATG
# [3] = molecular target: T3, GST-Co-NF-kB (Capsaspora owczarzaki, UniProt F1ARL5 200-546)
# T3 sequence: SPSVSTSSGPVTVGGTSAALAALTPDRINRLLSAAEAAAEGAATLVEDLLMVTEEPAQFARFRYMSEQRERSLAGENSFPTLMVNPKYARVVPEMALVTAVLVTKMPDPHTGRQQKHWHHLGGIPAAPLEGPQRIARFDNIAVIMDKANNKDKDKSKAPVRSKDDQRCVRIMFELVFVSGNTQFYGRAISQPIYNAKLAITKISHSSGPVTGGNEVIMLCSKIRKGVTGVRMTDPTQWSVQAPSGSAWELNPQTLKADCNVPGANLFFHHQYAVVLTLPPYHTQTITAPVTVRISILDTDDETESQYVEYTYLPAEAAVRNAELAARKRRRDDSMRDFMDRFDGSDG
# [4] = molecular target: T4, GST-Dm-Relish (Drosophila melanogaster, UniProt Q94527 99-473)
# T4 sequence: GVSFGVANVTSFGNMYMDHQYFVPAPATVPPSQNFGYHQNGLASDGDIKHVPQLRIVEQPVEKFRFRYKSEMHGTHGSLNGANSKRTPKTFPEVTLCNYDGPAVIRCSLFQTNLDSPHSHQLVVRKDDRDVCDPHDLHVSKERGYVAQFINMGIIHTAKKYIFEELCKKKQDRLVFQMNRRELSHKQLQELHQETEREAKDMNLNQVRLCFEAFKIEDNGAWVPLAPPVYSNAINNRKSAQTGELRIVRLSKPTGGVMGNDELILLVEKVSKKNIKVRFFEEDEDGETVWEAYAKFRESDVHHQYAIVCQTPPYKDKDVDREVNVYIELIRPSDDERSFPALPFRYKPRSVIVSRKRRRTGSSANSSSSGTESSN
# [5] = molecular target: T5, GST-Aq-NF-kB (Amphimedon queenslandica, UniProt A9Y5G7 2-389)
# T5 sequence: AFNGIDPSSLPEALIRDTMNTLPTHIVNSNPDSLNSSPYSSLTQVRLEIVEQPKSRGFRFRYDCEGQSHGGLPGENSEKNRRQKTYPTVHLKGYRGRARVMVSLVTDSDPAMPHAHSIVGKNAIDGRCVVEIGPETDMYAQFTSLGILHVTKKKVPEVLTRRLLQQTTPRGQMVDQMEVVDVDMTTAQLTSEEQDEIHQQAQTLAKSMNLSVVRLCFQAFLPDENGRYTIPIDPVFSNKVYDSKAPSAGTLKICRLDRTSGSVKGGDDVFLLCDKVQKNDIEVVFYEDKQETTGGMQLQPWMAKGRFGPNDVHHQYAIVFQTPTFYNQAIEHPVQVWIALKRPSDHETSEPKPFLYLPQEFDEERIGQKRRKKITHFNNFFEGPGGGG
# [6] = molecular target: GST-Hu-p50 (Homo sapiens, UniProt P19838 7-356)
# Chain of GST-Hu-p50 (P19838 7-356): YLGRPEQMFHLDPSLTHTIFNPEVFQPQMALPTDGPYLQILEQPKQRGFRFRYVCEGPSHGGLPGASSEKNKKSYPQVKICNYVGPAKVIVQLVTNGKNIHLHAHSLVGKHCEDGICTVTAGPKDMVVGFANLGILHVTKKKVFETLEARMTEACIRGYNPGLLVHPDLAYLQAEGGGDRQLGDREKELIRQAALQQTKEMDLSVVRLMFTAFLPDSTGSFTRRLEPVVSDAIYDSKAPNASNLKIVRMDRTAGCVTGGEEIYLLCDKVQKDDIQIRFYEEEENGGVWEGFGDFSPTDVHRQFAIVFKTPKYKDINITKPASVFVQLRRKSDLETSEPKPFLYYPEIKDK
Sequence,binding signal [1] [z-score],binding signal [2] [z-score],binding signal [3] [z-score],binding signal [4] [z-score],binding signal [5] [z-score],binding signal [6] [z-score]
CCGATTAACATCAAAGCACCCCCTGATGTTAATCGGGTCTTGATTCGCTTGACGCTGCTG,4.9,3.86,3.63,3.26,4.36,4.35
CCGATTAACATCAGAAGACCCCCTGATGTTAATCGGGTCTTGATTCGCTTGACGCTGCTG,5.66,3.66,1.79,4.9,4.82,4.45
CCGATTAACATCATGTATGCCCCTGATGTTAATCGGGTCTTGATTCGCTTGACGCTGCTG,1.68,1.71,1.24,1.12,2.51,1.27
CCGATTAACATCAAGAGTCCCCCTGATGTTAATCGGGTCTTGATTCGCTTGACGCTGCTG,7.54,5.23,5.05,5.74,5.26,5.46
CCGATTAACATCAAAAAATCCCTTGATGTTAATCGGGTCTTGATTCGCTTGACGCTGCTG,6.16,7.58,1.77,8.1,7.46,5.47
CCGATTAACATCAGAACCCCCCCTGATGTTAATCGGGTCTTGATTCGCTTGACGCTGCTG,7.14,4.85,4.1,7.49,5.36,5.28
CCGATTAACATCAGGAGTTCCCATGATGTTAATCGGGTCTTGATTCGCTTGACGCTGCTG,2.2,2.14,1.68,6.1,3.51,1.53
CCGATTAACATCAGGAACCCCCCTGATGTTAATCGGGTCTTGATTCGCTTGACGCTGCTG,8.98,6.2,3.38,9.74,7.32,5.86
CCGATTAACATCACGGAATTCCCTGATGTTAATCGGGTCTTGATTCGCTTGACGCTGCTG,6.01,6.74,3.4,7.05,7.07,4.62
CCGATTAACATCACAGAAACCCCTGATGTTAATCGGGTCTTGATTCGCTTGACGCTGCTG,5.66,4.62,1.21,6.6,4.61,5.39
CCGATTAACATCACAAATACCCCTGATGTTAATCGGGTCTTGATTCGCTTGACGCTGCTG,5.46,4.42,4.04,3.75,4.3,5.3
CCGATTAACATCAGGATGTCCCCTGATGTTAATCGGGTCTTGATTCGCTTGACGCTGCTG,6.09,4.93,2.61,5.89,5.87,4.51
CCGATTAACATCAGGGGACGTTATGATGTTAATCGGGTCTTGATTCGCTTGACGCTGCTG,4.77,5,3.19,2.7,4.72,4.56
CCGATTAACATCACCAAACCCCCTGATGTTAATCGGGTCTTGATTCGCTTGACGCTGCTG,6.25,4.31,2.03,5.55,4.31,6.3
CCGATTAACATCAAAAAACCCCATGATGTTAATCGGGTCTTGATTCGCTTGACGCTGCTG,6.53,7.08,2.59,9.52,6.77,6.62
CCGATTAACATCAGACAACCCCCTGATGTTAATCGGGTCTTGATTCGCTTGACGCTGCTG,5.23,4.47,1.95,5.15,4.98,5.28
CCGATTAACATCAAATTCCCTTATGATGTTAATCGGGTCTTGATTCGCTTGACGCTGCTG,3.4,5.97,2.16,3.37,5.01,4.42
CCGATTAACATCAAAAGCCCCCCTGATGTTAATCGGGTCTTGATTCGCTTGACGCTGCTG,5.96,6,4.6,8.42,6.73,5.72
CCGATTAACATCAAGGGACTTCCTGATGTTAATCGGGTCTTGATTCGCTTGACGCTGCTG,6.06,7.09,1.07,7.2,6.58,5.08
CCGATTAACATCAGGGAAATTAATGATGTTAATCGGGTCTTGATTCGCTTGACGCTGCTG,3.37,5.52,4.18,2.54,4.81,4.27
CCGATTAACATCAGGGGGTATTATGATGTTAATCGGGTCTTGATTCGCTTGACGCTGCTG,7.58,5.39,4.88,4.91,5.8,5.39
CCGATTAACATCAGAGTATCCCCTGATGTTAATCGGGTCTTGATTCGCTTGACGCTGCTG,5.9,4.9,4.05,3.14,3.98,4.2
CCGATTAACATCAAAACACCCCTTGATGTTAATCGGGTCTTGATTCGCTTGACGCTGCTG,3.63,2.54,2,4.19,4.03,4.32
